uPA surface inh: qHTS for Inhibitors of Cell Surface uPA Generation; cell surface uPA generation assay, qHTS; Potency, µM (titrated, usually from 38.3 µM), for the others: at the top dose activity change, negative = inhibition, hits mostly inhibitors; 330,000 compounds, 0.31% hits; active = well fitted inhibition curve with a large enough effect; inconclusive = small, poorly fitted or top-dose-only effect; inactive = no such curve, though single readings can be large or run the other way; tested in mouse RAW 264.7 cells; also: potency is read from the fitted curve at half-maximal effect; nearly all actives have a fitted effect of over 55% in size
DT40 TDP1 no CPT: qHTS for Inhibitors of human tyrosyl-DNA phosphodiesterase 1 (TDP1): qHTS in cells in absence of CPT | DT40 Tdp1-/- hTDP1 cells, no CPT, ATP luminescence, 48 h | Potency, µM (highest dose often 46.2 µM), without a hit: top-dose activity change, negative = growth inhibition, most hits filed as inhibitors | 420,000 compounds, 15% hits | AID 686978, 2013; also: potency is read from the fitted curve at half-maximal effect; nearly all actives have a fitted effect of over 55% in size
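Readout: luminescence from CellTiter-Glo after 30 min in the dark at RT. Cells: DT40 Tdp1-/- with stable hTDP1, 400/well. Exposure: compounds alone, ≥48 hr, 37 °C.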
DT40 TDP1 CPT: qHTS for Inhibitors of human tyrosyl-DNA phosphodiesterase 1 (TDP1): qHTS in cells in presence of CPT; Potency, µM (highest dose often 46.2 µM), for the others: at the highest dose activity change, negative = growth inhibition, hits mostly inhibitors; 420,000 compounds, 12% hits; chicken DT40 Tdp1-/-;hTDP1 cells + 20 nM CPT, ATP luminescence, 48 h; AID 686979, 2013; also: potency is read from the fitted curve at half-maximal effect; nearly all actives have a fitted effect of over 55% in size
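Cell growth measured by CellTiter-Glo luminescence after a minimum 48 h, 37 C compound exposure with 20 nM CPT in Tdp1-knockout DT40 cells stably expressing hTDP1, seeded 400/well; qHTS titration format.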
HT1080 IDH1KD tx: qHTS for induction of synthetic lethality in tumor cells producing 2HG: qHTS for the HT-1080-IDH1KD cell line; HT-1080 IDH1 knockdown viability, ATP luminescence, 48 h; Potency, µM (highest dose often 46.1 µM), for inactives: top-dose activity, negative = toxicity, most hits filed as cytotoxic; 360,000 compounds, 2% hits; AID 686971, 2013;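 also: potency is read from the fitted curve at half-maximal effect; 0% = DMSO wells and -100% = cell-free medium wells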
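In this qHTS, HT-1080 cells depleted of IDH1 are exposed for 48 h at 37 °C to compound titrations. Toxicity is scored from CellTiter-Glo luminescence, with DMSO as full viability and medium alone as none.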
IL-1B inflam inh: qHTS for Inhibitors of Inflammasome Signaling: IL-1-beta AlphaLISA Primary Screen | THP-1 LPS/ATP IL-1B secretion, AlphaLISA, 16 h; stronger effect = lower value | activity change, % at 57.5 µM | 360,000 compounds, 4.7% hits | AID 743279, 2014; in the data active = activity change below about -50%; inconclusive = mostly about -30% to -49%
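Secreted IL-1B measured by AlphaLISA bead assay after 16 h compound exposure of THP-1 cells; compounds (final up to 57.5 uM) added 1 h before LPS (250 ng/mL) and ATP (1.25 mM) stimulation; lower signal means less secretion.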
HT1080NT lethal: qHTS for induction of synthetic lethality in tumor cells producing 2HG: qHTS for the HT-1080-NT fibrosarcoma cell line | AID 686970, 2013 | Potency, µM (top dose mostly 46.1 µM), inactives show at the top dose activity, negative = less viability, hits mostly cytotoxic | 360,000 compounds, 1.6% hits | HT-1080-NT fibrosarcoma viability, CellTiter-Glo ATP luminescence, 48 h;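 also: NT is the 2HG producing partner of a matched IDH1 knockdown line; potency is read from the fitted curve at half-maximal effect; 0% = DMSO-treated cells and -100% = media-only wells without cells; nearly all actives have a fitted effect of over 55% in size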
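Read-out is CellTiter-Glo luminescence after 10 minutes at room temperature, following 48 hours' compound treatment of HT-1080-NT cells (750 cells/well, RPMI, 5% FBS, 37 degrees C).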
An asterisk follows results filed as active; ? = inconclusive; · = no result given; ! = a repeat was not active; [ ] = dose if it differs, or a comment. An excerpt weighted towards active compounds, which were near 19% of everything screened. Unless noted, calls follow the shape of the dose curve; as a rule, active = well fitted curve in the direction sought with a large enough effect; inconclusive = small, poorly fitted or top-dose-only effect, or another doubt; inactive = no such curve, though single readings can be large; an effect the other way counts as inactive or inconclusive. Unless noted, % is scaled to controls: 0 for no effect and ±100 for the full control effect.

SMILES | uPA surface inh | DT40 TDP1 no CPT | DT40 TDP1 CPT | HT1080 IDH1KD tx | IL-1B inflam inh | HT1080NT lethal
Cc1ccc2nc(SCCC(=O)O)cc(C)c2c1 | 0% | 1% | -10% | 9% | 0 | 1%
c1ccc(CNc2cc(-c3ccoc3)ncn2)cc1 | · | -8% | 0% | · | · | ·
NC(CCc1ccccc1)c1csc(NC(=O)NCC2CCCCC2)n1 (stereo not drawn) | · | 15µM* | 15µM* | ? | ? | 16µM*
COc1cc(/C=C/CNC[C@H]2O[C@@H](n3cc(C)c(=O)[nH]c3=O)C[C@@H]2O)ccc1O | · | ? | 7% | 2% | 7 | 9%
O=C(Nc1c(-c2ccccc2)[nH][nH]c1=O)c1ccco1 | · | -3% | -15% | 15% | 23 | 27%
Cc1ccccc1OCC(=O)NCC(C)NC(=O)COc1ccccc1C (stereo not drawn) | · | -23% | -9% | · | · | ·
Cc1ccc(-c2csc(C(O)c3ccc(F)c(F)c3)n2)cc1C (stereo not drawn) | · | ? | ? | 21µM* | -2 | ?
COc1cccc(C(C)(O)c2nc(-c3ccoc3)cs2)c1 (stereo not drawn) | · | ? | ? | 9% | -17 | 21%
COc1ccc(CNC(=O)CCCc2nnc3n(C(C)C)c(=O)c4sccc4n23)cc1 | · | ? | -29% | · | · | ·
COCCCNc1ncnc2sc3c(c12)CCC(C)C3 (stereo not drawn) | -4% | 23µM* | ? | ? | -8 | -25%
Nc1c(C(=O)NCCN2CCOCC2)c2nc3ccccc3nc2n1CCc1ccccc1F | -9% | ? | ? | ? | -63* | ?
CCOc1ccc(C(=O)CCC(=O)NCC(=O)Nc2c(C)cccc2C)cc1 | 18% | 6% | -1% | 1% | -15 | 3%
CN(c1ccccc1)S(=O)(=O)c1ccc(C(=O)NCC(c2ccco2)N2CCCCC2)cc1 (stereo not drawn) | -19% | 15µM* | ? | 1% | 16 | 14%
Cn1nc(-c2ccc(Cl)cc2)cc1NC(=O)CCCC(=O)O | -7% | 0% | 3% | 0% | 0 | 1%
CCN1CCN(c2cc(C)c3cc(NC(=O)c4cccc(Cl)c4)ccc3n2)CC1 | · | 6.5µM* | 15µM* | · | · | ·
O=C(CCNC(=O)c1ccc(Br)cc1)NC1CCCc2ccccc21 (stereo not drawn) | -9% | -14% | -15% | -30% | -15 | -1%
CCn1c(C(=O)O)c(CC(=O)Nc2ccc(Br)cc2C)c2ccccc21 | 1% | 26% | -16% | -13% | 37 | -18%
O=C(NCC1COc2ccccc2O1)c1ccc(Cl)c(S(=O)(=O)N2CCCC2)c1 (stereo not drawn) | -7% | ? | ? | -7% | -23 | -8%
Cc1ccc(Cn2c(N/N=C/c3ccncc3)nc3c2c(=O)n(C)c(=O)n3C)cc1 | -25% | 18µM* | ? | 0% | 23 | -22%
Cc1ccccc1CN1CCCN(CC(=O)Nc2ccc3c(c2)OCCO3)S1(=O)=O | · | -24% | -30% | · | · | ·
CCN(CC(=O)NCc1cccs1)CC(=O)Nc1cccc(S(N)(=O)=O)c1 | -25% | 22% | -7% | -2% | -1 | 0%
Cc1cccc(C(=O)Nc2ccc(C(=O)OCc3cc(=O)n4nc(CC(C)C)sc4n3)cc2)c1 | · | ? | -8% | · | · | ·
Cc1ccc(CN(C)C(=O)c2cc(COc3cccc(C(F)(F)F)c3)on2)o1 | -12% | 18µM* | ? | -1% | ? | 0%
Cc1ccc(S(=O)(=O)N2CCCCC2)cc1NC(=O)c1nn(C)c(=O)c2ccccc12 | -1% | ? | ? | 9% | 37 | 7%
COc1ccc(C)cc1S(=O)(=O)n1cnc2ccccc21 | ? | 15µM* | 13µM* | -10% | 5 | 1%
SMILES | uPA surface inh | DT40 TDP1 no CPT | DT40 TDP1 CPT | HT1080 IDH1KD tx | IL-1B inflam inh | HT1080NT lethal
COc1cnc(-c2ccccc2)nc1Sc1ccccc1 | 2% | ? | 0% | -9% | 58 | -2%
Cc1ccc(-n2ccc(=O)c(C(=O)Nc3ccc(S(=O)(=O)Nc4onc(C)c4C)cc3)n2)cc1 | 1% | 9% | 14% | 11% | 15 | 11%
CCOc1ccc(C2CC(c3cccc(Cl)c3)n3nc(N)nc3N2)cc1 (stereo not drawn) | 29% | 16µM* | 7.3µM* | 3% | -23 | 0%
CCOC(=O)N1CCN(C(=O)/C=C/c2ccc(OC)c(OC)c2)CC1 | -2% | 3% | 3% | -1% | 6 | 17%
CCCCCCCCCCCCC/C=C/[C@@H](O)[C@@H](N)CO | -2% | 12µM*! | 9.2µM*! | -2% | 9 | ?
C[C@H](O)[C@@H]1CN2CCc3c([nH]c4ccccc34)[C@@H]2C[C@@H]1N(C)C(=O)NC1CCCCC1 | · | ? | ? | -27% | 7 | -10%
Cc1onc(-c2ccccc2)c1NC(=O)N(Cc1ccccc1)C(C)C | -26% | ? | -15% | 1% | 0 | 8%
CCCCN(CC)CCCNC(=S)Nc1ccc2nc(N3CCN(C)CC3)cc(C)c2c1 | -2% | 16µM* | ? | ? | -54* | 18µM*
CC(/C=N/Nc1nc2ccccc2[nH]1)=C\c1ccccc1 | ? | ? | 15µM* | ? | -4 | ?
C=C(C)C1Cc2c(C)nn(-c3ccccc3)c2C1 (stereo not drawn) | 5% | -19% | -16% | 1% | -3 | -2%
